Compounds with a hit are over-represented: about 6% of the library has one in this group of screens.
Tau fibril FP – inhibitors of human tau fibril formation | P10636 | 280,000 compounds, 0.39% hits | Potency, µM (titrated, usually from 57.7 µM), usual class: inhibitors | K18 P301L tau heparin fibrillization, Alexa594 FP, 6 h; also: nearly all actives have a fitted effect of over 55% in size
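Read-out: fluorescence polarization of Alexa 594-labeled tau (0.24 uM), 555 nm excitation, 632 nm emission. Mixtures held 15 uM unlabeled K18 P301L, compound and 20 uM heparin, pH 7 acetate buffer, incubated 6 hr at 37 C.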
Tau fibril ThT – tau fibrillization inhibition (ThT binding); Potency, µM (doses to about 57.4 µM), hits mostly inhibitors; 270,000 compounds, 2.1% hits; recombinant tau K18 P301L, heparin-induced fibrillization, ThT fluorescence; also: nearly all actives have a fitted effect of over 55% in size
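Tau K18 P301L fragment (15 uM unlabeled plus 0.24 uM Alexa 594-labeled) in 100 mM sodium acetate pH 7 with compound, fibrillization induced by 20 uM heparin for 6 hr at 37 C. Thioflavin T (30 uM) added, fluorescence read after 1 hr (ex 450, em 510 nm).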
Sfp inh – Sfp phosphopantetheinyl transferase inhibition; AID 1490; Potency, µM, usual class: inhibitors; 310,000 compounds, 3.5% hits; Biochemical Sfp PPTase activity, qHTS; Q9F4F7;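 also: the enzyme is Sfp with the accession as filed and its product quenches rhodamine fluorescence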
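Compounds were incubated with enzyme (final 15 nM) for 15 min at room temperature before substrate addition started the reaction. Fluorescence at 525 nm excitation, 598 nm emission was recorded immediately and after 30 minutes.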
PLK1 PBD block – inhibitors of human PLK1 polo-box domain binding | 360,000 compounds, 2.8% hits | P53350 | Plk1 PBD binding of FITC phosphopeptide, fluorescence polarization | Potency, µM, actives largely listed as inhibitors | AID 720504; also: series mostly up to about 57 µM; nearly all actives have a fitted effect of over 65% in size
Target sequence (P53350 whole entry, looked up, the tested form may be a part): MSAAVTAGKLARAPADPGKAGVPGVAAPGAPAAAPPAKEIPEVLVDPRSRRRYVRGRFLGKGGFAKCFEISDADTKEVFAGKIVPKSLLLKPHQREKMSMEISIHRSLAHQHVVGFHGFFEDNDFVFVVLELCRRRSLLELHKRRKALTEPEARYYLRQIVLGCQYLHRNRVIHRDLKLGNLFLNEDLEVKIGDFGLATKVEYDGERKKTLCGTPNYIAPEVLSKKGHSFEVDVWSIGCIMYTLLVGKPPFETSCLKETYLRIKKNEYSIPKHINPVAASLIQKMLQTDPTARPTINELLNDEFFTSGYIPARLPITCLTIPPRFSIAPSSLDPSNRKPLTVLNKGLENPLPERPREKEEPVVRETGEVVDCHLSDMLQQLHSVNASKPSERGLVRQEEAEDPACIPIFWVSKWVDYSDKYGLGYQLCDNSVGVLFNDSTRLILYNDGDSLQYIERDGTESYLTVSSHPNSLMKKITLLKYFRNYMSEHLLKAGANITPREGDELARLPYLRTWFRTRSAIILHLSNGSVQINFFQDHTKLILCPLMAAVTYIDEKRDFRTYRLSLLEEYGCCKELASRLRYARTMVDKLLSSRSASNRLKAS
Tau fluor cs – counter-screen for tau fibril formation inhibitors | 280,000 compounds, 0.93% hits | tau K18 P301L (four-repeat tau fragment) Alexa594 fluorescence, heparin fibrillization | Potency, µM (series often up to 57.7 µM); also: nearly all actives have a fitted effect of over 55% in size
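Human K18 P301L tau (15 uM unlabeled plus 0.24 uM Alexa 594-labeled, final) in 100 mM sodium acetate pH 7 was mixed with compound and 20 uM heparin and incubated 6 hr at 37 C.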
VDR inh – blocks the human vitamin D receptor; VDR-SRC2-3 peptide fluorescence polarization, 2 h; AID 504847; 400,000 compounds, 0.93% hits; Potency, µM, hits mostly inhibitors
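Two reagent solutions held at 4 deg C in the dark were dispensed, compounds pinned at 23 nl, and the mixture incubated 2 h at room temperature. Read-out: fluorescence polarization of VDR–SRC2-3 peptide binding.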
Of the large screens only hits and unclear results are named; the others gave an inactive call; [ ] = dose if it differs, or a comment. Calls follow the shape of the dose curve; as a rule, active = well fitted curve in the direction sought with a large enough effect; inconclusive = small, poorly fitted or top-dose-only effect, or another doubt; inactive = no such curve, though single readings can be large; an effect the other way counts as inactive or inconclusive.

CCOC(=O)CSC(=S)NC(=O)c1ccc(OC)cc1	Tau fibril ThT inconclusive, PLK1 PBD block 3µM, VDR inh inconclusive
C/C(=N/NS(=O)(=O)c1ccc(Cl)cc1)c1cccc(NC(=O)c2ccc(Cl)cc2Cl)c1	PLK1 PBD block 19µM, Tau fluor cs inconclusive
COC(=O)Nc1ccc(SCC(=O)c2cccc([N+](=O)[O-])c2)cc1	PLK1 PBD block 13µM, VDR inh inconclusive (no result: Tau fibril FP, Tau fibril ThT, Tau fluor cs)
Cc1cc([N+](=O)[O-])ccc1N=Nc1c(N)[nH]n(-c2ccccc2)c1=O	Tau fibril FP inconclusive, Tau fibril ThT 16µM, PLK1 PBD block inconclusive, Tau fluor cs inconclusive, VDR inh inconclusive
O=C(c1ccc(Cl)c(S(=O)(=O)NCc2ccco2)c1)N1CCN(c2ccccc2F)CC1	PLK1 PBD block 27µM
O=C(Nc1ccc(Cl)cc1)Nc1nnc(CSCc2ccccc2Cl)s1	Tau fibril FP inconclusive, Tau fibril ThT inconclusive
O=c1c(N2CCN(c3cccc(Cl)c3)CC2)csc2ccc(Cl)cc12	Tau fibril ThT 8.9µM (no result: Sfp inh, PLK1 PBD block)
Cc1cccc(C)c1NC(=O)c1ccc2c(c1)N(Cc1cccc(Cl)c1)C(=O)c1ccccc1S2=O (stereo not drawn)	none (no result: Sfp inh, PLK1 PBD block)
O=S(=O)(c1ccc(F)cc1)N1CN(Cc2ccco2)c2nc3ccccc3nc21	Tau fibril FP inconclusive, Tau fibril ThT 32µM, Sfp inh 56µM, Tau fluor cs inconclusive
O=C(NCc1ccc(F)cc1)C1CCC(CNS(=O)(=O)c2ccccc2)CC1 (stereo not drawn)	PLK1 PBD block 27µM, VDR inh inconclusive (no result: Tau fibril FP, Tau fibril ThT, Tau fluor cs)
CCCCn1c(N)c(N(CCOC)C(=O)C2CCN(S(=O)(=O)c3ccc(Cl)cc3)CC2)c(=O)[nH]c1=O	none (no result: Tau fibril FP, Tau fibril ThT, Tau fluor cs)
O=C(NC1CC1)c1ccc(NC(=O)C2CCCC2)cc1	none (no result: Tau fibril FP, Tau fibril ThT, Sfp inh, Tau fluor cs)
N#Cc1c(N)sc(=S)c2c1CCCCC2	Tau fibril FP inconclusive, Tau fibril ThT 13µM, Sfp inh 5µM, PLK1 PBD block 21µM, Tau fluor cs inconclusive, VDR inh inconclusive
O=S(=O)(NCCc1cn2ccsc2n1)c1ccc(Cl)cc1	none (no result: Sfp inh, PLK1 PBD block)
Clc1ccc(-c2ccc(-c3nn4c(-c5ccco5)nnc4s3)o2)cc1	PLK1 PBD block inconclusive (no result: Tau fibril FP, Tau fibril ThT, Sfp inh, Tau fluor cs)
O=C(O)[C@H]1CCCN(CCC=C(c2ccccc2)c2ccccc2)C1	none (no result: PLK1 PBD block, VDR inh)
COc1cc(C)ccc1OCCSc1nc2ccc(NC(=O)c3cccs3)cc2s1	Tau fibril FP 10µM, Tau fluor cs 5.01µM[quencher] (no result: Sfp inh, PLK1 PBD block)
N[C@@H](CCC(=O)N[C@H](CSN=O)C(=O)NCC(=O)O)C(=O)O	Tau fibril FP inconclusive, Tau fibril ThT inconclusive, VDR inh inconclusive (no result: Sfp inh, PLK1 PBD block)
CC(C)OC(=O)N(C)C[C@@H]1OCc2ccccc2-c2c(n(C)c3ccccc23)C(=O)N([C@@H](C)CO)C[C@H]1C	none (no result: Tau fibril FP, Tau fibril ThT, Sfp inh, Tau fluor cs, VDR inh)
Oc1ccc(N=Nc2ccc3c(c2)OCO3)c2ccccc12	Tau fibril FP inconclusive, Tau fibril ThT 0.89µM (no result: PLK1 PBD block, VDR inh)
O=C(NC1CC1)c1ccc(NC(=O)C2CCC2)cc1	PLK1 PBD block 18.9µM, VDR inh 79.4µM (no result: Tau fibril FP, Tau fibril ThT, Sfp inh, Tau fluor cs)
CCCSc1ncc(Cl)c(C(=O)Nc2sc3c(c2C(=O)NCC)CCCC3)n1	none (no result: Sfp inh, PLK1 PBD block)
CCc1nnc(NC(=O)CN2C(=O)/C(=C/c3cc(OC)c(OC)c(OC)c3)SC2=S)s1	Tau fibril FP inconclusive, Tau fibril ThT 7.9µM, Sfp inh 50µM, Tau fluor cs inconclusive, VDR inh inconclusive
Cc1[nH]c(=S)[nH]c(=O)c1CCC1OCCO1	Sfp inh 79µM (no result: Tau fibril ThT)
Cc1ccc(NC(=O)CSc2nc(=O)n(Cc3cccnc3)c3c2CCC3)cc1F	none (no result: Sfp inh, PLK1 PBD block)
COc1ccc(CCNC(=O)C2CCCN(C(=O)c3ccc(Cl)cc3)C2)cc1 (stereo not drawn)	none (no result: Tau fibril FP, Tau fibril ThT, Tau fluor cs)
CC[C@@]1(c2ccccc2)C(=O)N(C(=O)OC)N1C(=O)OC	PLK1 PBD block inconclusive, VDR inh inconclusive (no result: Tau fibril FP, Tau fibril ThT, Tau fluor cs)
CCOC(=O)/C=C/[C@H]1CCc2cccc(Cl)c2O1	PLK1 PBD block 21µM (no result: Tau fibril FP, Tau fibril ThT, Sfp inh, Tau fluor cs)
CCN(CC)CCCNC(=O)Cn1c(-c2cccs2)cc2cc(Cl)ccc21	Tau fibril ThT inconclusive, Tau fluor cs inconclusive (no result: Sfp inh, PLK1 PBD block)
COC(=O)C1(CC(C)C)C=C2C(=C(C)C(=O)C2C)CN1 (stereo not drawn)	none (no result: PLK1 PBD block, VDR inh)
